# Measured values published in PubChem BioAssay AID504915 (The Scripps Research Institute Molecular Screening Center, 2011).
# The other results are listed elsewhere or left out. Unmarked numbers belong to inactive results. Cut-off read from the data, not from the text of the source: active = activation above about 17%; inactive = the rest.
# Target: 5-hydroxytryptamine receptor 5A (Homo sapiens) (UniProt P47898)
# Test: HTR5A agonists, retest of hits, confirmation, cell-based, luminescence (AID 504915);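 note: 0% = cells with vehicle only and 100% = full reference agonist response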
# Conditions: HTR5A agonist cell assay, at 9.3 µM, active compounds read high
# 5-hydroxytryptamine receptor 5A (Homo sapiens), sequence (P47898 whole entry, looked up): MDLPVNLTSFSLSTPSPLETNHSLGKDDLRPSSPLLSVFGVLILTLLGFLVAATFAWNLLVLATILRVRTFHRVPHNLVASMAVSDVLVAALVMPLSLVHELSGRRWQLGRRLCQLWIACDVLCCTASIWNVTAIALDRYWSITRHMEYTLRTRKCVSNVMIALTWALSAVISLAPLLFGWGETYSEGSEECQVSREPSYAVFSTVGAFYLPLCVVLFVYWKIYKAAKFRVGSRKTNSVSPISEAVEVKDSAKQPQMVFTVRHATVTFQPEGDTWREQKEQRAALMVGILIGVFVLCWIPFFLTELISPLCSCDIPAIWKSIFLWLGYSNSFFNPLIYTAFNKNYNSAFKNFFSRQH
smiles,measurement,value
CCCCCCCCCCCCn1ccc(=N)cc1,activation,0.13%
